Assay outcomes (PubChem BioAssay)
MazF activator: activators of E. coli MazEF toxin-antitoxin RNase, primary screen, biochemical, fluorescence, uHTS. activation, % at 20 µM. hit rate 0.32% among 350,000. FAM/BHQ RNA-DNA oligo cleavage fluorescence, 5 h. AID 504720, 2011; in the data active = activation above about 50%
Bead autofluor: compound fluorescence in toxin protease inhibitor counterscreen; AID 624483; hit rate 3.1% among 360,000; fluorescence intensity (concentration not given with the values); compound autofluorescence counterscreen, microsphere flow cytometry; active compounds read high; in the data active = fluorescence intensity above about 16000; inconclusive = no clear call, values can overlap the other calls
BoNT-F LC inh: BoNT/F light chain protease inhibitors, primary screen, biochemical, flow cytometry, MLPCN library; Botulinum neurotoxin type F light chain protease (Clostridium botulinum); Multiplex microsphere protease cleavage assay; inhibition, % at 10 µM; hit rate 0.22% among 360,000; AID 588497, 2011; in the data active = inhibition above about 35%, passing the limit was not always enough; inconclusive = no clear call, values can overlap the other calls; also: plate controls were buffer without enzyme for full effect and enzyme alone for no effect
BoNT-A LC inh2: BoNT/A light chain protease inhibitors, primary screen, biochemical, flow cytometry, MLPCN library; Botulinum neurotoxin type A light chain protease (Clostridium botulinum A str. ATCC 3502); multiplex microsphere protease substrate cleavage; inhibition, % at 10 µM; hit rate 0.17% among 360,000; AID 588499, 2011; also: plate controls were buffer without enzyme for full effect and enzyme alone for no effect
Anthrax LF inh2: Bacillus anthracis LF protease inhibitors, primary screen, biochemical, multiplex microsphere, MLPCN library. inhibition, % at 10 µM. multiplex microsphere protease cleavage assay. Lethal factor (Bacillus anthracis), P15917. hit rate 0.12% among 360,000; also: plate controls were buffer without enzyme for full effect and enzyme alone for no effect
Target sequence (P15917 whole entry, looked up): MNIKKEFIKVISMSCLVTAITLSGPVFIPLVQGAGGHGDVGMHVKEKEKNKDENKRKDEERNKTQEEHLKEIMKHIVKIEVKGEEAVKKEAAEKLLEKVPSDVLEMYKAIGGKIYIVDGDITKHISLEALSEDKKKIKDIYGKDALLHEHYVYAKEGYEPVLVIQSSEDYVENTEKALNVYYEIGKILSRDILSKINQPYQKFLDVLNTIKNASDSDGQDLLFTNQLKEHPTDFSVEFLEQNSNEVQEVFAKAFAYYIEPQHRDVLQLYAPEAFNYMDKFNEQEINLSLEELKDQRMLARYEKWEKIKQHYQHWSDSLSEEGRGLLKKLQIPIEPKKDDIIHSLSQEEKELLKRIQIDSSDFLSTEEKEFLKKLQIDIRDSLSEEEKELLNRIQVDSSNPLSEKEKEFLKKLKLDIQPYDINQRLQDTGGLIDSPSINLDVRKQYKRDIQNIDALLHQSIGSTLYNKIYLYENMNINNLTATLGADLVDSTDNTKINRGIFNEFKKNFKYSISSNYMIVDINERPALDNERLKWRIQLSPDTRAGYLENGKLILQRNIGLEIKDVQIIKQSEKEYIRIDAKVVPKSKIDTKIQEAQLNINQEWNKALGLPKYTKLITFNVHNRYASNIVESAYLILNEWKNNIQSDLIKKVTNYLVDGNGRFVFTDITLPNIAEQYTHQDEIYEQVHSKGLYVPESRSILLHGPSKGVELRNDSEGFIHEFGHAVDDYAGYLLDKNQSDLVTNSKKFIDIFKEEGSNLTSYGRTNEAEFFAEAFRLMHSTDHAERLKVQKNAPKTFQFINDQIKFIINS
An asterisk follows results filed as active. Shown are actives, neighbours in structure and some others; about 3.7% of the full set was active somewhere. Rule as the data show it, unless noted: active = inhibition above about 30%; inconclusive = no clear call, values can overlap the other calls; inactive = below that.

`O=C(COc1ccccc1)Nc1nnc(S(=O)(=O)Nc2ccccc2)s1` gave MazF activator 3, Bead autofluor 5748, BoNT-F LC inh 5, BoNT-A LC inh2 0 and Anthrax LF inh2 -6.
For CCCn1c(N)c(C(=O)CSc2nnc3ccccn23)c(=O)n(C)c1=O the results were MazF activator 0, Bead autofluor inconclusive, BoNT-F LC inh 2, BoNT-A LC inh2 0 and Anthrax LF inh2 inconclusive.
For CCOC(=O)/C(Sc1nc(-c2ccccc2)cc(-c2ccccc2)c1C#N)=C(\C)O the results were MazF activator 1, Bead autofluor 4590, BoNT-F LC inh inconclusive, BoNT-A LC inh2 -2 and Anthrax LF inh2 7.
For Cc1cccc(C)c1NC(=O)CN(C)CC(=O)N1CC(=O)Nc2ccccc21 the results were MazF activator 1, Bead autofluor 3941, BoNT-F LC inh 3, BoNT-A LC inh2 0 and Anthrax LF inh2 -5.
COc1cccc(/C=N/n2c(COc3ccccc3)n[nH]c2=S)c1 was read as MazF activator 5, Bead autofluor 4142, BoNT-F LC inh inconclusive, BoNT-A LC inh2 -5 and Anthrax LF inh2 -4.
Screening CCOc1cc2[nH]c(=S)n(CCOC)c(=O)c2cc1OCC returned MazF activator 3, Bead autofluor 22228*, BoNT-F LC inh -2, BoNT-A LC inh2 -1 and Anthrax LF inh2 -4.
Screening CCCCSc1nc2sc3c(c2c(=O)n1-c1ccccc1)CCN(C)C3 returned MazF activator 18, Bead autofluor 4210, BoNT-F LC inh 21, BoNT-A LC inh2 52* and Anthrax LF inh2 14.
Screening CC(=O)Nc1cccc(NC(=O)CSc2nc(C)c(C)c(C)c2C#N)c1 returned MazF activator -12, Bead autofluor 21241*, BoNT-F LC inh 5, BoNT-A LC inh2 inconclusive and Anthrax LF inh2 0.
`Cc1ccc(/C=C2\CCOC2=O)cc1` gave MazF activator -1, Bead autofluor 3611, BoNT-F LC inh 35*, BoNT-A LC inh2 4 and Anthrax LF inh2 13.
Screening CCC(C)c1ccccc1NC(=O)c1cccnc1 (stereo unspecified) returned MazF activator 1, Bead autofluor 23335*, BoNT-F LC inh -3, BoNT-A LC inh2 -2 and Anthrax LF inh2 -5.
`Nn1c(SCC(=O)Nc2ccc3c(c2)OCO3)nnc1-c1ccccc1` gave MazF activator -3, Bead autofluor 3160, BoNT-F LC inh 57*, BoNT-A LC inh2 45* and Anthrax LF inh2 -36.
`O=C(CSc1nnc(-c2ccccn2)n1-c1ccc(Cl)cc1)Nc1ccc2c(c1)OCO2` gave MazF activator -5, Bead autofluor 22588*, BoNT-F LC inh 2, BoNT-A LC inh2 2 and Anthrax LF inh2 0.
`Cc1oc2c(c1C(=O)Nc1ccc(C(=O)O)cc1)CCCC2` gave MazF activator 3, Bead autofluor 17117*, BoNT-F LC inh 1, BoNT-A LC inh2 -1 and Anthrax LF inh2 -2.
For CCn1c(-c2cc3c(C(F)(F)F)nn(C)c3s2)n[nH]c1=S the results were MazF activator 3, Bead autofluor 16651*, BoNT-F LC inh -5, BoNT-A LC inh2 -1 and Anthrax LF inh2 -3.
Cc1oc(/N=C/c2ccccc2)c(C#N)c1C was read as MazF activator 1, Bead autofluor 4297, BoNT-F LC inh -25, BoNT-A LC inh2 -6 and Anthrax LF inh2 -7.
For CCc1nnc(NC(=O)c2cc(-c3ccccn3)nc3ccc(Br)cc23)s1 the results were MazF activator -5, Bead autofluor 6043, BoNT-F LC inh 4, BoNT-A LC inh2 -1 and Anthrax LF inh2 2.
`CCOc1ccc(C2C(C#N)=C(N)SC(N)=C2C#N)c(OCC)c1` gave MazF activator 21, Bead autofluor 22485*, BoNT-F LC inh inconclusive, BoNT-A LC inh2 44* and Anthrax LF inh2 25.
`COc1cc2ncnc(N[C@H](C)c3ccccc3)c2cc1OC` gave MazF activator 4, Bead autofluor 3352, BoNT-F LC inh 26, BoNT-A LC inh2 1 and Anthrax LF inh2 8.
Screening O=C(c1ccco1)N1CCN(c2nc(C(F)(F)F)nc3c2nnn3Cc2ccccc2)CC1 returned MazF activator -3, Bead autofluor 24937*, BoNT-F LC inh -7, BoNT-A LC inh2 -3 and Anthrax LF inh2 -6.
`Clc1ccc(C(Cn2ccnc2)OCc2c(Cl)cccc2Cl)c(Cl)c1` (stereo unspecified) gave MazF activator -15, Bead autofluor 5072, BoNT-F LC inh -8, BoNT-A LC inh2 0 and Anthrax LF inh2 -6.
`Cc1ccc([N+](=O)[O-])cc1-c1[nH]c(-c2ccc(O)c(O)c2)nc1-c1ccccc1` gave MazF activator 17, Bead autofluor 16205*, BoNT-F LC inh -6, BoNT-A LC inh2 0 and Anthrax LF inh2 -9.
Screening COc1ccccc1C1(CC(=O)N2CCCCC2)CCOC(C(C)C)C1 (stereo unspecified) returned MazF activator -2, Bead autofluor 16312*, BoNT-F LC inh -2, BoNT-A LC inh2 0 and Anthrax LF inh2 3.
`Cn1cc(CNC(=O)C23CC4CC(CC(C4)C2)C3)cn1` gave MazF activator -4, Bead autofluor 3911, BoNT-F LC inh 36*, BoNT-A LC inh2 3 and Anthrax LF inh2 8.
O=C(NC(=S)NCC1CCCO1)c1ccccc1Br (stereo unspecified) was read as MazF activator -1, Bead autofluor 1927, BoNT-F LC inh -4, BoNT-A LC inh2 0 and Anthrax LF inh2 2.
For COc1ccc(-c2ccc(C#N)c(OC)n2)cc1 the results were MazF activator 4, Bead autofluor 3778, BoNT-F LC inh -1, BoNT-A LC inh2 -1 and Anthrax LF inh2 -8.
`S=c1nc(C2CCCCC2)[nH][nH]1` gave MazF activator 0, Bead autofluor 17098*, BoNT-F LC inh -6, BoNT-A LC inh2 -3 and Anthrax LF inh2 -5.
`CC1=C(C(=O)OCCCCCl)C(c2cc3c(cc2Br)OCO3)NC(=O)N1` (stereo unspecified) gave MazF activator 4, Bead autofluor 3875, BoNT-F LC inh inconclusive, BoNT-A LC inh2 1 and Anthrax LF inh2 2.
For COc1ccc(Cn2c(-c3ccccc3C)nc3c(c(=O)c4ccccc4n3C)c2=O)cc1 the results were MazF activator 67*, Bead autofluor 4314, BoNT-F LC inh -3, BoNT-A LC inh2 -2 and Anthrax LF inh2 2.
Screening COc1ccc(C2CC(c3ccccc3)Nc3nc(N)nn32)cc1 (stereo unspecified) returned MazF activator 2, Bead autofluor 10689, BoNT-F LC inh 1, BoNT-A LC inh2 -2 and Anthrax LF inh2 -9.
For CCn1c(SCC(=O)N/N=C/C=C\c2ccccc2[N+](=O)[O-])nc2ccccc21 the results were MazF activator 7, Bead autofluor 22694*, BoNT-F LC inh -2, BoNT-A LC inh2 inconclusive and Anthrax LF inh2 1.
Screening CCc1ccc(C(=O)COc2ccc(NC(C)=O)cc2)cc1 returned MazF activator 8, Bead autofluor 24015*, BoNT-F LC inh -2, BoNT-A LC inh2 0 and Anthrax LF inh2 -1.
